# PubChem BioAssay
# Calls of active or inactive are those of the source. Unless noted, how the calls were made is not given here.
# What was measured:
# [1] = tested on: Wnt5a (protein binding on small-molecule microarray); test: small molecules binding Wnt5a protein – biophysical, small-molecule microarray, 635/667 nm fluorescence, primary screen (AID 1142); settings: 635 nm fluorescence, higher = more signal;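 further: fluorescence read at 667 nm with signal to noise per printed feature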
# [2] = ATP-based viability of Huh7 replicon cells – cell-based, CellTiter-Glo luminescence, basal, 48 h, cytotoxicity control for HCV replication inhibitor project, primary screen (AID 1143); settings: higher = more signal, called active from +8 up or from −8 down;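 further: Huh7 hepatoma cells carrying a hepatitis C replication reporter with no stimulus; test concentration not given here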
# [3] = Pseudomonas biofilm growth suppression – PAO1 strain, BacTiter-Glo luminescence, LB-PBS, primary screen (AID 1144); settings: P. aeruginosa PAO1 biofilm, 12 h, higher = more signal
# [4] = basal CRE-LacZ reporter activity in PC12 – cell-based, unstimulated, primary screen (AID 1145); settings: no forskolin, luminescence, 4.5 h, higher = more signal, called active from +8 up or from −8 down
# [5] = forskolin-driven CRE-LacZ activity in PC12 – cell-based, CRE-LacZ reporter, forskolin-stimulated, primary screen (AID 1146); settings: luminescence, 4.5 h, higher = more signal, called active from +8 up or from −8 down;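 further: PC12 cells with 6xCRE LacZ reporter stimulated by forskolin 10 µM; beta-galactosidase reporter signal reflecting CREB driven transcription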
# [6] = target: Streptavidin (Streptomyces avidinii) (UniProt P22629); test: compounds binding control protein streptavidin – biophysical, small-molecule microarray, 635/667 nm fluorescence, artefact control for SMM compound annotation, primary screen (AID 1147); settings: higher = more signal;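 further: signal reflects streptavidin binding to arrayed compounds as a control protein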
# Chain of Streptavidin (Streptomyces avidinii) (P22629 whole entry, looked up): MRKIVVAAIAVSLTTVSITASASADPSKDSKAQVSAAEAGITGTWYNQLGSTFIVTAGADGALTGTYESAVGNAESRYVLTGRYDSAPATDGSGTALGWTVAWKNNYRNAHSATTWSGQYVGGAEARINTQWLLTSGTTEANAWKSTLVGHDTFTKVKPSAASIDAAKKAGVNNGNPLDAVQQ
# [7] = probe aInhba binding on compound microarray – biochemical, small-molecule microarray, 635/667 nm fluorescence, primary screen (AID 1148); settings: higher = more signal;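 further: score merges 667nm spot fluorescence with signal-to-noise for antibody binding to printed compounds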
# Torsin-1A (Homo sapiens) [8] = target: Torsin-1A (Homo sapiens) (UniProt O14656); test: TOR1A wild-type binding on microarray – cell lysate, small-molecule microarray, lysate, 635/667 nm, primary screen (AID 1149); settings: COS7 hTOR1A-WT lysate, 635 nm fluorescence, higher = more signal
# Chain of Torsin-1A (Homo sapiens) (O14656 whole entry, looked up): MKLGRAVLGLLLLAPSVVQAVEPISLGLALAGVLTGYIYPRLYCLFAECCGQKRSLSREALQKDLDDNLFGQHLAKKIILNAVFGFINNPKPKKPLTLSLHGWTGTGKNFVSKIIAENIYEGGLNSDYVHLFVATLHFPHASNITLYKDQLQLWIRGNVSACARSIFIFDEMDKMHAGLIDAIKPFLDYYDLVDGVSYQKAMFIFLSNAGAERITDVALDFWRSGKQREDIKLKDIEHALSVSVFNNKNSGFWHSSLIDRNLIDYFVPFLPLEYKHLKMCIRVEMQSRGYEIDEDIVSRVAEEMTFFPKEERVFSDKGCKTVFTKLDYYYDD
# Torsin-1A (Homo sapiens) [9] = target: Torsin-1A (Homo sapiens) (UniProt O14656); test: torsin A mutant lysate binding on microarrays – cell lysate, small-molecule microarray, COS7 lysate, 635/667 nm fluorescence, primary screen (AID 1150); settings: COS7 hTOR1A mutant lysate, 635 nm fluorescence, higher = more signal;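 further: score pools 667 nm emission and signal to noise measuring lysate protein binding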
# [10] = tested on: Sonic hedgehog protein (Shh); test: Sonic hedgehog microarray binding compounds – biochemical, small-molecule microarray, 635/667 nm fluorescence, primary screen (AID 1151); settings: 635 nm fluorescence, higher = more signal;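 further: Shh protein binding to compounds spotted on small-molecule microarray slides; score combines spot fluorescence intensity with signal-to-noise across triplicate slides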
# [11] = optical density shifts of acrAB sulA E. coli – strain DRC41, OD650, 48 h, E. coli filamentation inducer project, primary screen (AID 1152); settings: higher = more signal, called active from +8 up or from −8 down;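 further: E. coli MC1000 strain DRC41 lacking acrAB efflux pump and sulA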
# [12] = probe aLefty1 binding on compound microarray – biochemical, small-molecule microarray, 635/667 nm fluorescence, primary screen (AID 1153); settings: higher = more signal;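 further: score merges spot fluorescence with signal-to-noise ratio from the scanned slide images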
# [13] = plasmodial surface anion channel blockers, osmotic lysis – cell-based, P. falciparum Indochina, OD700, 1 h, primary screen (AID 1154); settings: P. falciparum Indochina infected RBC osmotic lysis, higher = more signal, called active from +8 up or from −8 down
# [14] = plasmodial surface anion channel blockers, osmotic lysis – cell-based, P. falciparum Indochina, OD700, 2 h, primary screen (AID 1155);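 further: lysis reports solute entry through the parasite surface anion channel PSAC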; settings: P. falciparum Indochina infected erythrocytes, higher = more signal, called active from +8 up or from −8 down
# [15] = changes in parasitized red cell lysis, either direction – P. falciparum Indochina, OD700, 3 h, PSAC antagonist project, primary screen (AID 1156); settings: P. falciparum-infected erythrocytes, osmotic lysis, higher = more signal, called active from +8 up or from −8 down
# [16] = plasmodial surface anion channel blockers, osmotic lysis – cell-based, P. falciparum Indochina, OD700, 18 h, primary screen (AID 1157); settings: P. falciparum Indochina infected erythrocytes, osmotic lysis OD700, 18 h; higher = more signal, called active from +8 up or from −8 down
# [17] = S6 kinase pathway phospho-S6 level changes – cell-based, A549, cytoblot, luminescence, serum-stimulated, primary screen (AID 1158); settings: 5 h, higher = more signal;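 further: serum-stimulated A549 lung adenocarcinoma cells; signal is phosphorylated S6 detected by cytoblot immunostaining with HRP secondary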
# [18] = target: NADPH oxidase 2 (Homo sapiens) (UniProt P04839); test: compounds shifting NOX2 Amplex Red fluorescence – cell-based, HEK293-NOX2, PMA-stimulated, NOX inhibitor project, primary screen (AID 1159); settings: 45 min, higher = more signal, called active from +8 up or from −8 down; further: test concentration not given here
# Chain of NADPH oxidase 2 (Homo sapiens) (P04839 whole entry, looked up): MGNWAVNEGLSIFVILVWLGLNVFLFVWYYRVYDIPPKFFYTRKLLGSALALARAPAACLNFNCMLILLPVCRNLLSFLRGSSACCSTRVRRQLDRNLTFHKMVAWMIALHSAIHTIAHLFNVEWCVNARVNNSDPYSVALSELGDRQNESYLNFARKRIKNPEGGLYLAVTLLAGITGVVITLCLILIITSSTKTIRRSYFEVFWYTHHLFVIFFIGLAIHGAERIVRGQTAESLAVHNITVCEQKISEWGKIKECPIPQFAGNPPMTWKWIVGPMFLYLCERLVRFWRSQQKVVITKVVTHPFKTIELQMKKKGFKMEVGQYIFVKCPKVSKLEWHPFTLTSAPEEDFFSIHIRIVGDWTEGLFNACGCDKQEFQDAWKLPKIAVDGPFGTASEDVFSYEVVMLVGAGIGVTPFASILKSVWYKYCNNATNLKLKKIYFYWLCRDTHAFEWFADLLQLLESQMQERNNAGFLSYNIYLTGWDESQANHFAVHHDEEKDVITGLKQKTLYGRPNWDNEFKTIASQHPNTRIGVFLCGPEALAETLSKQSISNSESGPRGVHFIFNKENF
# [19] = target: NADPH oxidase 4 (Homo sapiens) (UniProt Q9NPH5); test: compounds shifting NOX4 Amplex Red fluorescence – cell-based, HEK293-NOX4, tetracycline-induced, NOX inhibitor project, primary screen (AID 1160); settings: HEK293-NOX4, Amplex Red H2O2 fluorescence, 45 min; higher = more signal, called active from +8 up or from −8 down
# Chain of NADPH oxidase 4 (Homo sapiens) (Q9NPH5 whole entry, looked up): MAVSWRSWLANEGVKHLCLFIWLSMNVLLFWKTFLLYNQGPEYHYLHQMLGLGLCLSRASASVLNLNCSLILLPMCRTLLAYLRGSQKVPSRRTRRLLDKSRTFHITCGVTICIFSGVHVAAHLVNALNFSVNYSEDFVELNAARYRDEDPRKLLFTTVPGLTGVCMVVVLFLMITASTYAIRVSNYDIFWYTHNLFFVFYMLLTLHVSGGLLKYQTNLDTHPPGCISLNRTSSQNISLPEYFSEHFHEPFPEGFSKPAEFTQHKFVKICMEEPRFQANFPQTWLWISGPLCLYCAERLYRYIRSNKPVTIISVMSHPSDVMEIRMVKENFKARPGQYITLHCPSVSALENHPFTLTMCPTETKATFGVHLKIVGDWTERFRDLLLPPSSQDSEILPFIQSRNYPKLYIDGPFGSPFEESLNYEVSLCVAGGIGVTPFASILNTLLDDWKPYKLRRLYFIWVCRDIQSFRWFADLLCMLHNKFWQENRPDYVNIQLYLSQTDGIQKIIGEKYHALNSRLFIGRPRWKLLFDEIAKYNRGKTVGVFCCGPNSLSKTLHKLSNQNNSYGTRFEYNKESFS
# [20] = target: NADPH oxidase 5 (Homo sapiens) (UniProt Q96PH1); test: compounds shifting NOX5 Amplex Red fluorescence – cell-based, HEK293-NOX5, NOX inhibitor project, primary screen (AID 1161); settings: HEK293-NOX5, ionomycin, 45 min, higher = more signal
# Chain of NADPH oxidase 5 (Homo sapiens) (Q96PH1 whole entry, looked up): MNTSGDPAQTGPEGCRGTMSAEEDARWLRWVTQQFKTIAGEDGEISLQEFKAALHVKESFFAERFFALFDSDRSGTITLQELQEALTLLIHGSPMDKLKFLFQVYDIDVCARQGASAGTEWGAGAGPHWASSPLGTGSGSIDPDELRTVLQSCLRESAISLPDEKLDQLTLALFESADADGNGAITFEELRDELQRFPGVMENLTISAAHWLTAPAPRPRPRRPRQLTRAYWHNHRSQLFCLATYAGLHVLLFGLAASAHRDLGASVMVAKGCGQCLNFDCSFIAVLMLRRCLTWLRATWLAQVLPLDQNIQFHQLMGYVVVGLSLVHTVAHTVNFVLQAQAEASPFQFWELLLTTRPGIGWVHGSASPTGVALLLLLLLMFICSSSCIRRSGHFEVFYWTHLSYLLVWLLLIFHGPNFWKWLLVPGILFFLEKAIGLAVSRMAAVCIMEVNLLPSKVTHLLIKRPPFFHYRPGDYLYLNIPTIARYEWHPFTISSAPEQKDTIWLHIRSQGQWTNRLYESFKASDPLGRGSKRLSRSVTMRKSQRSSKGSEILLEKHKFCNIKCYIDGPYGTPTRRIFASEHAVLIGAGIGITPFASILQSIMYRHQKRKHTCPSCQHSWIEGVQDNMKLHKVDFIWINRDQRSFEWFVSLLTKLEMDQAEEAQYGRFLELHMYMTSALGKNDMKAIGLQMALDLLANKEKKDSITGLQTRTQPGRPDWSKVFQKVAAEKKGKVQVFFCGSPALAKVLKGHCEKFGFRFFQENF
SMILES,composite z-score [1],z-score [2],z-score [3],z-score [4],z-score [5],composite z-score [6],composite z-score [7],composite z-score (Torsin-1A (Homo sapiens) [8]),composite z-score (Torsin-1A (Homo sapiens) [9]),composite z-score [10],z-score [11],composite z-score [12],z-score [13],z-score [14],z-score [15],z-score [16],z-score [17],z-score [18],z-score [19],z-score [20]
CC(C)C[C@@H]1NC(=O)[C@@]23C(=O)N[C@@H](Cc4ccccc4)C2[C@H](C)[C@@]2(C)O[C@H]2C3/C=C/C/C=C\CNC(=O)CNC1=O (stereo not given in full),-0.0717,-1.91 (inactive),0.0738 (inactive),-1.05 (inactive),-0.767 (inactive),0.228,-0.179,-0.507,0.939,0.214,-0.815 (inactive),-0.0832,0.917 (inactive),0.0107 (inactive),-0.023 (inactive),0.329 (inactive),0.208,1.82 (inactive),1.2 (inactive),-0.441
O=C(NCCN1CCOCC1)[C@@H]1c2ccccc2C(=O)N(Cc2ccc(OC(F)(F)F)cc2)[C@H]1c1ccc(CO)cc1,0.0235,-0.281 (inactive),-0.0358 (inactive),0.558 (inactive),0.338 (inactive),-0.119,-0.0762,-0.282,0.459,-0.0784,-0.288 (inactive),-0.222,1.09 (inactive),0.655 (inactive),1.74 (inactive),-0.161 (inactive),-0.219,0.134 (inactive),0.891 (inactive),2.07
O=C(NCc1ccc(F)cc1)[C@H]1C[C@H]2C(=O)N3CCC[C@H]3C(=O)N2[C@H]1c1ccc(O)cc1,-0.216,-2.87 (inactive),0.893 (inactive),1.24 (inactive),-0.677 (inactive),-1.32,-0.443,0.264,0.202,0.546,1.84 (inactive),-0.491,1.25 (inactive),-0.989 (inactive),-3.27 (inactive),-1.66 (inactive),0.505,-1.35 (inactive),-0.184 (inactive),0.601
C[C@@H]1NC(=O)C([C@@H](C)OCc2ccccc2)NC(=O)[C@@]23C(=O)N[C@@H](Cc4ccccc4)C2[C@H](C)[C@@]2(C)O[C@H]2C3/C=C/C/C=C\CNC1=O (stereo not given in full),0.0076,-0.371 (inactive),0.571 (inactive),-0.507 (inactive),0.428 (inactive),-1.07,-0.25,0.0772,0.0936,1.12,-0.999 (inactive),-0.147,2.36 (inactive),-0.169 (inactive),0.604 (inactive),0.182 (inactive),-0.093,0.715 (inactive),-0.942 (inactive),0.467
CC(C)(C)N1CC=CC23O[C@@H]4/C=C\CCCOC(=O)C4[C@H]2C(=O)N(CCCO)[C@@H]3C1=O (stereo not given in full),-0.285,0.317 (inactive),1.68 (inactive),-0.0697 (inactive),-0.764 (inactive),-0.773,-0.0112,0.585,0.645,0.941,-0.455 (inactive),0.0927,0.46 (inactive),0.223 (inactive),-0.772 (inactive),0.429 (inactive),0.0241,1.63 (inactive),0.724 (inactive),2.51
COc1ccc(CCNC(=O)[C@@H]2c3ccccc3C(=O)N(Cc3ccccc3OC)[C@H]2c2ccc(CO)cc2)cc1,0.321,-0.449 (inactive),-0.0742 (inactive),0.531 (inactive),-1.12 (inactive),0.628,0.0028,0.824,0.321,0.126,-0.499 (inactive),-0.0303,3.02 (inactive),0.0323 (inactive),0.709 (inactive),-0.0383 (inactive),-0.0817,-1.31 (inactive),-0.213 (inactive),-2.09
N#Cc1ccc(C(O)C2C=CC3C(=O)NC(=O)C3N2Nc2ccc(Cl)cc2Cl)cc1 (stereo not given),-0.0844,0.199 (inactive),-0.376 (inactive),0.629 (inactive),-0.728 (inactive),0.865,0.104,-0.404,0.0924,-0.855,-1.18 (inactive),0.243,13.7 (active),2.42 (inactive),2.15 (inactive),1.39 (inactive),-1.29,-1.23 (inactive),-5.23 (inactive),-2.75
O=C(NC1CC1)[C@@H]1c2ccccc2C(=O)N(Cc2cc(C(F)(F)F)cc(C(F)(F)F)c2)[C@H]1c1ccc(CO)cc1,-0.0738,-4.67 (inactive),0.0176 (inactive),1.14 (inactive),-1.05 (inactive),0.0581,-0.248,-0.73,-0.727,0.658,-0.0602 (inactive),-0.308,2.63 (inactive),0.26 (inactive),1.12 (inactive),-0.558 (inactive),2.41,-0.397 (inactive),-1.17 (inactive),-2.23
COC(=O)[C@@]1(Cc2ccc(F)cc2)[C@H]2c3cc(C(=O)N4CCCC4)n(CCc4ccccn4)c3C[C@H]2CN1C(=O)c1ccccc1,-0.0942,-0.619 (inactive),-0.237 (inactive),2.87 (inactive),0.245 (inactive),0.478,0.0889,-0.226,0.783,0.208,-1.04 (inactive),0.413,1.8 (inactive),0.408 (inactive),0.394 (inactive),0.446 (inactive),-0.697,0.557 (inactive),-0.279 (inactive),-0.188
COCCOC(=O)N1C(=O)[C@@]2(c3cc(C#CCC(C(=O)OC)C(=O)OC)ccc31)[C@H](C(N)=O)[C@H]1C(=O)O[C@H](c3ccccc3)[C@H](c3ccccc3)N1[C@@H]2c1ccc(O)cc1,0.449,-5.41 (inactive),-1.01 (inactive),-0.168 (inactive),-0.339 (inactive),-0.0413,-0.0405,0.551,0.919,1.75,-0.247 (inactive),0.0406,26.5 (active),12.4 (active),3.28 (inactive),2.53 (inactive),-0.255,1.29 (inactive),0.385 (inactive),0.73
NC(=O)N1C(=O)C2C(C1=O)C1C=C(CCCO)C2C(c2ccc(CN3CCCC3)cc2)N1Cc1cc2c(cc1Br)OCO2 (stereo not given),-0.0793,-1.34 (inactive),-0.607 (inactive),-0.205 (inactive),-0.274 (inactive),-0.0077,-0.322,0.283,0.479,1.13,-0.272 (inactive),-0.276,1.69 (inactive),0.446 (inactive),0.604 (inactive),0.211 (inactive),0.106,-1.07 (inactive),0.731 (inactive),0.46
[N-]=[N+]=Nc1ccccc1[C@@H]1OC(c2ccc(OCCCO)cc2)=N[C@]1(Cc1ccccc1)C(=O)NCCN1CCOCC1,0.458,-5.28 (inactive),-0.528 (inactive),0.4 (inactive),-1.37 (inactive),1.29,0.347,0.612,1.25,-0.368,0.146 (inactive),0.142,30.2 (active),26.5 (active),3.9 (inactive),1.92 (inactive),1.39,-3.29 (inactive),-1.23 (inactive),-2.13
O=C1C[C@@](C(=O)O)(c2ccc([N+](=O)[O-])cc2)[C@@H](c2ccc(CO)cc2)N1C1CCCCC1,0.239,-3.27 (inactive),0.381 (inactive),-0.179 (inactive),-0.337 (inactive),0.856,-0.0645,0.298,0.371,0.478,-0.485 (inactive),0.0984,5.95 (inactive),0.732 (inactive),2.38 (inactive),0.646 (inactive),0.197,-0.127 (inactive),-1.27 (inactive),0.369
C=CCC(OC(C)=O)[C@@H]1[C@@H](N(Cc2ccc(-c3cccc(C(F)(F)F)c3)o2)C(=O)c2ccc(-c3ccccc3)cc2)c2cc(OCCCO)ccc2N1C(=O)c1ccc2ccccc2c1 (stereo not given in full),-0.0266,-0.87 (inactive),-0.491 (inactive),-0.477 (inactive),0.308 (inactive),0.177,-0.0279,-0.756,-0.322,1.57,-0.251 (inactive),0.0718,0.7 (inactive),-0.125 (inactive),1.36 (inactive),0.408 (inactive),0.921,-1.99 (inactive),-1.98 (inactive),-1.09
COC(=O)[C@@]1(Cc2ccc(F)cc2)[C@H]2c3cc(C(=O)N(C)C)n(C)c3C[C@H]2CN1C(=O)c1ccccc1,0.418,-0.771 (inactive),-0.259 (inactive),0.0007 (inactive),-0.339 (inactive),0.069,0.395,-0.0772,0.814,-0.34,-1.18 (inactive),0.113,0.404 (inactive),0.149 (inactive),-0.898 (inactive),0.545 (inactive),-0.8,0.323 (inactive),-0.0748 (inactive),-0.552
